The results in this text go back to the supplement of paper PMC9262897, “Low-cost anti-mycobacterial drug discovery using engineered E. coli” (Nature Communications, 2022).

What all share (experiment): growth (OD600 after 10 h); higher = more growth (less inhibition)
Assay [1] deals with E. coli TESEC Alr+ wild-type control. To be noted: compound 0.1 mM; raw OD600 reference: median of DMSO wells 0.241, cell-free background 0.041. The protocol:
(§1)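 TESEC Mtb Alr E. coli, or the Alr+ wild-type control, in 384-well plates with Prestwick library compounds at 0.1 mM and 1% DMSO, across arabinose induction levels of 1E3 to 1E7 nM. Growth is read as OD600 after 10 h at 37 °C in triplicate biological replicates.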

Assay [2] has as its system E. coli TESEC Mtb Alr. As to conditions: compound 0.1 mM. The protocol:
as §1

A further assay relates to E. coli TESEC Mtb Asd. To be noted: compound 0.1 mM. On the procedure: (§2)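 TESEC E. coli strains in which the native enzyme is deleted and replaced by arabinose-inducible Mtb Asd, DapB, CysH or TrpD, each grown in its selective medium. Strains were screened against the Prestwick library at 0.1 mM and 1% DMSO in 384-well format at low and high arabinose induction. Growth is read as OD600 after 10 h in triplicate.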

The subject of the next assay is E. coli TESEC Mtb DapB. As to conditions: compound 0.1 mM. The protocol:
as §2

Assay [3] deals with E. coli TESEC Alr+ wild-type control. As to conditions: compound 0.1 mM; raw OD600 reference: median of DMSO wells 0.49, cell-free background 0.052. On the procedure: (§3)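 TESEC Mtb Alr E. coli (ΔaraC ΔtolC ΔentC Δalr ΔdadX, arabinose-inducible Mtb Alr) or the Alr+ wild-type control strain, grown in defined M9-fructose medium without D-alanine in 96-well plates with Prestwick library compounds at 0.1 mM and 1% DMSO. Low Alr induction is 0.1 µM arabinose and high induction is 10 mM arabinose.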

In assay [4] the test system is E. coli TESEC Mtb Alr. As to conditions: compound 0.1 mM. The protocol:
as §3
The source holds these as a separate data set.

Where [5] appears, read: arabinose 1000 nM, raw OD600 reference: median of DMSO wells 0.294, cell-free background 0.041.
Where [6] appears, read: arabinose 10000 nM, raw OD600 reference: median of DMSO wells 0.264, cell-free background 0.041.
Where [7] appears, read: arabinose 100000 nM, raw OD600 reference: median of DMSO wells 0.201, cell-free background 0.041.
Setting [8] is: arabinose 1000000 nM, raw OD600 reference: median of DMSO wells 0.193, cell-free background 0.041.
[9] abbreviates: arabinose 10000000 nM, raw OD600 reference: median of DMSO wells 0.146, cell-free background 0.041.
[10] abbreviates: arabinose induction (level): High, raw OD600 reference: median of DMSO wells 0.331, cell-free background 0.041.
The mark [11] stands for this setting: arabinose induction (level): Low, raw OD600 reference: median of DMSO wells 0.417, cell-free background 0.041.
Setting [12] is: arabinose induction (level): High, raw OD600 reference: median of DMSO wells […], cell-free background 0.041.
[13] abbreviates: arabinose induction (level): Low, raw OD600 reference: median of DMSO wells 0.227, cell-free background 0.041.
Where [14] appears, read: arabinose 100 nM, raw OD600 reference: median of DMSO wells 0.413, cell-free background 0.052.
Where [15] appears, read: arabinose 10000000 nM, raw OD600 reference: median of DMSO wells […], cell-free background 0.052.

Structures can show the parent of a compound that is named as a salt. ± gives the standard deviation of the averaged measurements.

For the compound `CC1=Nc2ccc(Cl)cc2S(=O)(=O)N1` [Diazoxide], the growth in assay [1] came out at 0.244 ± 0.013; in the assay on E. coli TESEC Mtb Alr [2] (setting [5]), 0.276 ± 0.018; in the assay with E. coli TESEC Mtb Alr [2] (setting [6]), 0.271 ± 0.0032; in the assay with E. coli TESEC Mtb Alr [2] (setting [7]), 0.209 ± 0.04; in the assay on E. coli TESEC Mtb Alr [2] (setting [8]), 0.189 ± 0.01; in the assay on E. coli TESEC Mtb Alr [2] (setting [9]) it was 0.146 ± 0.0083. Further, the growth with E. coli TESEC Mtb Asd (setting [10]) is 0.369 ± 0.022; with E. coli TESEC Mtb Asd (setting [11]) it was 0.412 ± 0.032; in the assay with E. coli TESEC Mtb DapB (setting [12]), 0.199 ± 0.0067; with E. coli TESEC Mtb DapB (setting [13]), 0.245 ± 0.048; in assay [3], 0.465 ± 0.041; with E. coli TESEC Mtb Alr [4] (setting [14]), 0.4111 ± 0.0032. The same compound returned a growth in the assay on E. coli TESEC Mtb Alr [4] (setting [15]) of 0.365 ± 0.034.

In the case of `O=C(O)c1cc(=O)c2c(OCC(O)COc3cccc4oc(C(=O)O)cc(=O)c34)cccc2o1` [Cromolyn disodium salt], the growth worked out at 0.2571 ± 0.0016 in assay [1]; 0.311 ± 0.019 with E. coli TESEC Mtb Alr [2] (setting [5]); 0.275 ± 0.0036 in the assay with E. coli TESEC Mtb Alr [2] (setting [6]); 0.21 ± 0.014 in the assay with E. coli TESEC Mtb Alr [2] (setting [7]); 0.201 ± 0.011 with E. coli TESEC Mtb Alr [2] (setting [8]); 0.14 ± 0.0057 with E. coli TESEC Mtb Alr [2] (setting [9]). Moreover, the growth in the assay on E. coli TESEC Mtb Asd (setting [10]) came out at 0.389 ± 0.04; in the assay with E. coli TESEC Mtb Asd (setting [11]), 0.489 ± 0.01; in the assay with E. coli TESEC Mtb DapB (setting [12]) it was 0.189 ± 0.013; in the assay on E. coli TESEC Mtb DapB (setting [13]) it was 0.228 ± 0.034; in assay [3], 0.602 ± 0.064; in the assay on E. coli TESEC Mtb Alr [4] (setting [14]) it was 0.403 ± 0.011. In the assay with E. coli TESEC Mtb Alr [4] (setting [15]), this compound gave a growth of 0.361 ± 0.01.

On to `Cc1nc2n(c(=O)c1CCN1CCC(c3noc4cc(F)ccc34)CC1)CCCC2` [Risperidone], for which the growth in assay [1] was found to be 0.237 ± 0.0077; in the assay with E. coli TESEC Mtb Alr [2] (setting [5]), 0.305 ± 0.007; in the assay on E. coli TESEC Mtb Alr [2] (setting [6]), 0.269 ± 0.014; with E. coli TESEC Mtb Alr [2] (setting [7]), 0.175 ± 0.016; in the assay on E. coli TESEC Mtb Alr [2] (setting [8]), 0.18 ± 0.0097; with E. coli TESEC Mtb Alr [2] (setting [9]), 0.146 ± 0.0055. Besides, the growth with E. coli TESEC Mtb Asd (setting [10]) stood at 0.183 ± 0.032; in the assay with E. coli TESEC Mtb Asd (setting [11]) it was 0.315 ± 0.073; with E. coli TESEC Mtb DapB (setting [12]), 0.201 ± 0.024; with E. coli TESEC Mtb DapB (setting [13]), 0.261 ± 0.019; in assay [3], 0.47 ± 0.027; with E. coli TESEC Mtb Alr [4] (setting [14]) it was 0.397 ± 0.014. Besides, the growth in the assay on E. coli TESEC Mtb Alr [4] (setting [15]) was 0.305 ± 0.023.

Regarding `O=c1[nH]c(=O)n([C@H]2C[C@H](O)[C@@H](CO)O2)cc1I` [Idoxuridine], the growth came to 0.2463 ± 0.002 in assay [1]; 0.285 ± 0.0078 in the assay with E. coli TESEC Mtb Alr [2] (setting [5]); 0.268 ± 0.012 in the assay with E. coli TESEC Mtb Alr [2] (setting [6]); 0.206 ± 0.0098 in the assay on E. coli TESEC Mtb Alr [2] (setting [7]); 0.203 ± 0.0061 in the assay with E. coli TESEC Mtb Alr [2] (setting [8]); 0.15 ± 0.0075 in the assay on E. coli TESEC Mtb Alr [2] (setting [9]). The growth with E. coli TESEC Mtb Asd (setting [10]) amounted to 0.257 ± 0.057; in the assay on E. coli TESEC Mtb Asd (setting [11]) it was 0.276 ± 0.032; in the assay on E. coli TESEC Mtb DapB (setting [12]), 0.185 ± 0.0093; in the assay on E. coli TESEC Mtb DapB (setting [13]), 0.202 ± 0.03; in assay [3] it was 0.483 ± 0.064; with E. coli TESEC Mtb Alr [4] (setting [14]) it was 0.369 ± 0.032. In the assay with E. coli TESEC Mtb Alr [4] (setting [15]), the growth stood at 0.376 ± 0.021.

Regarding `O=C(O)CCNC(=O)c1ccc(/N=N/c2ccc(O)c(C(=O)O)c2)cc1` [Balsalazide Sodium], the growth in assay [1] amounted to 0.276 ± 0.0079; with E. coli TESEC Mtb Alr [2] (setting [5]) it was 0.318 ± 0.0085; in the assay on E. coli TESEC Mtb Alr [2] (setting [6]), 0.2664 ± 0.0024; with E. coli TESEC Mtb Alr [2] (setting [7]) it was 0.213 ± 0.0045; in the assay with E. coli TESEC Mtb Alr [2] (setting [8]), 0.206 ± 0.0036; with E. coli TESEC Mtb Alr [2] (setting [9]), 0.138 ± 0.0021. For the same compound, the growth was found to be 0.252 ± 0.008 with E. coli TESEC Mtb Asd (setting [10]); 0.434 ± 0.012 in the assay with E. coli TESEC Mtb Asd (setting [11]); 0.232 ± 0.0039 in the assay with E. coli TESEC Mtb DapB (setting [12]); 0.241 ± 0.014 with E. coli TESEC Mtb DapB (setting [13]); 0.465 ± 0.057 in assay [3]; 0.394 ± 0.035 with E. coli TESEC Mtb Alr [4] (setting [14]). In the assay on E. coli TESEC Mtb Alr [4] (setting [15]), this compound displayed a growth of 0.378 ± 0.014.

As for `O=C1OCCN1/N=C/c1ccc([N+](=O)[O-])o1` [Furazolidone], the growth in assay [1] was found to be 0.0406 ± 0.0001; in the assay on E. coli TESEC Mtb Alr [2] (setting [5]), 0.041 ± 0.00078; with E. coli TESEC Mtb Alr [2] (setting [6]), 0.04053 ± 0.00021; with E. coli TESEC Mtb Alr [2] (setting [7]), 0.0418 ± 0.00065; in the assay on E. coli TESEC Mtb Alr [2] (setting [8]), 0.03987 ± 0.00012; in the assay on E. coli TESEC Mtb Alr [2] (setting [9]), 0.0412 ± 0.0008. The growth amounted to 0.056 ± 0.0037 in the assay with E. coli TESEC Mtb Asd (setting [10]); 0.0561 ± 0.0034 with E. coli TESEC Mtb Asd (setting [11]); 0.114 ± 0.0074 in the assay with E. coli TESEC Mtb DapB (setting [12]); 0.112 ± 0.012 with E. coli TESEC Mtb DapB (setting [13]); 0.05247 ± 0.00031 in assay [3]; 0.0572 ± 0.0027 in the assay with E. coli TESEC Mtb Alr [4] (setting [14]). The growth with E. coli TESEC Mtb Alr [4] (setting [15]) amounted to 0.05093 ± 0.00032.

Take `Cc1ccc(C(=O)c2cc(O)c(O)c([N+](=O)[O-])c2)cc1` [Tolcapone]: the growth in assay [1] came out at 0.04277 ± 0.00032; in the assay with E. coli TESEC Mtb Alr [2] (setting [5]) it was 0.0471 ± 0.0057; with E. coli TESEC Mtb Alr [2] (setting [6]), 0.04323 ± 0.00038; in the assay with E. coli TESEC Mtb Alr [2] (setting [7]) it was 0.0445 ± 0.00061; in the assay on E. coli TESEC Mtb Alr [2] (setting [8]) it was 0.04313 ± 0.00042; in the assay on E. coli TESEC Mtb Alr [2] (setting [9]), 0.0485 ± 0.00089. Also, the growth with E. coli TESEC Mtb Asd (setting [10]) was 0.0527 ± 0.0018; in the assay with E. coli TESEC Mtb Asd (setting [11]) it was 0.0521 ± 0.0091; in the assay on E. coli TESEC Mtb DapB (setting [12]) it was 0.0526; with E. coli TESEC Mtb DapB (setting [13]), 0.0557 ± 0.0019; in assay [3] it was 0.065 ± 0.0022; in the assay with E. coli TESEC Mtb Alr [4] (setting [14]), 0.0574 ± 0.0008. In the assay with E. coli TESEC Mtb Alr [4] (setting [15]), the growth is 0.0554 ± 0.00035.
